# Measurements published in PubChem BioAssay.
# Where “and” joins values, the source holds several entries; their conditions need not be identical. Equal entries are not always repeated. Some compounds were tested as several samples or in several runs, with calls that do not always agree. Calls of active or inactive are those of the source.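 Rule for the calls, unless noted: active = thallium flux through the channel raised or lowered by more than 3 SD from vehicle-only wells, actives on both sides; inactive = the rest.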
# How the values were obtained:
# [1] = stimulators of nuclear beta-catenin in C2C12, primary screen, imaging, WNT3A-conditioned medium, mouse C2C12, NPC library (AID 1117326; in the data active = nuclear beta-catenin stimulation mostly above about 4.2%, no sharp cut-off; inactive = mostly below about 10%); conditions: stronger effect = higher value
# [2] = stimulators of insulin release from INS-1E, primary screen, cell-based, 5 mM glucose, NPC library (AID 1117329;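 active = compound raises insulin release from rat beta cells at 5 mM glucose, no numeric limit stated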); conditions: rat INS-1E insulin secretion, at 10 µM, stronger effect = higher value
# [3] = growth inhibition of GSK3B-pretreated HCT116 cells – cell-based, CellTiter-Glo, 0.2 to 20 µM (AID 1117336;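 active = compounds lowering colon cancer cell viability after pretreatment blocking the GSK3B kinase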); conditions: HCT116 viability after GSK3B inhibitor, at 20 µM, stronger effect = higher value
# [4] = inhibition of endothelial tube formation, primary screen, imaging, VEGF stimulated, CD31 staining, tube area, NPC library (AID 1117340;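 active = compound that reduces growth-factor-driven endothelial tube area in a mixed cell culture, no cutoff stated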); conditions: VEGF-stimulated ADSC/ECFC co-culture, at 10 µM, stronger effect = higher value
# [5] = glucagon-like peptide 1 release enhancers, primary assay, NCI-H716 cell line, NPC library (AID 1117341;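 active = compound raises GLP1 secretion from the human gut endocrine cells, with no numeric limit stated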); conditions: NCI-H716 cells, at 10 µM, stronger effect = higher value
# [6] = HCT116 colon cancer cell growth inhibition, primary screen, CellTiter-Glo luminescence, NPC library (AID 1117342;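 active = compounds that lower survival of HCT116 colon cancer cells in the luminescence readout, no numeric limit stated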); conditions: at 20 µM (top of the series)
# [7] = CellTiter-Glo luminescent readout of SW480 viability loss, NPC library primary (AID 1117343;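 active = compounds that lower viability of the colon cancer cells in the luminescence readout, with no numeric limit stated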); conditions: CellTiter-Glo luminescence; at 20 µM (top of the series)
# [8] = decreased DLD-1 cellular survival, CellTiter-Glo luminescent readout, NPC compound collection, primary HTS (AID 1117346;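 active = compounds that lower survival of DLD-1 colon cancer cells in the luminescence readout, no cutoff given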); conditions: DLD-1 viability, CellTiter-Glo luminescence; at 20 µM (top of the series)
# [9] = target: 6-phosphogluconate dehydrogenase, decarboxylating (Homo sapiens) (UniProt P52209); assay: 6PGD enzyme inhibitors, primary screen, biochemical, human, recombinant enzyme, NADPH absorbance (AID 1159550;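 active = at least 20% inhibition of 6-phosphogluconate dehydrogenase activity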); conditions: recombinant 6PGD, NADPH absorbance 341 nm; at 10 µM; stronger effect = higher value
# Sequence of 6-phosphogluconate dehydrogenase, decarboxylating (Homo sapiens) (P52209 whole entry, looked up): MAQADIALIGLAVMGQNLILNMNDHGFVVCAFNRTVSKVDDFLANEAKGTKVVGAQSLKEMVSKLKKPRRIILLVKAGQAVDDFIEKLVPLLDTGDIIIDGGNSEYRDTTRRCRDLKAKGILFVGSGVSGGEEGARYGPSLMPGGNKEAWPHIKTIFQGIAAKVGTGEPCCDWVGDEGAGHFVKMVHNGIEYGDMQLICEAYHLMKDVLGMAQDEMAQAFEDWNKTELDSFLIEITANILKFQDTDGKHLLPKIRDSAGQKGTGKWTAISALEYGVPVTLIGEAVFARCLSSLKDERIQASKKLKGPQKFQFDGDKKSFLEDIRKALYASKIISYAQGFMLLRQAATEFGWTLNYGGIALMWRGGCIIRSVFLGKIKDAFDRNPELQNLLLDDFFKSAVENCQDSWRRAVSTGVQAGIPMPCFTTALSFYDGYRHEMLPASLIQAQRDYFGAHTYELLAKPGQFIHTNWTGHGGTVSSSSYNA
# [10] = differential killing of epithelial or mesenchymal cells, primary screen, imaging, PC-3E GFP, TEM4-18 mCherry, co-culture (AID 1345086;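 active = compounds killing one labelled cell type while sparing the other, by normalised counts and ratio limits, not self-fluorescent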;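 for all read-outs here: cells exposed to compound for 72 h before imaging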;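 for red/green cell ratio (normalised): normalised mesenchymal count divided by normalised epithelial count so high means epithelial killing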); conditions: imaging cell counts, at 1 µM; for red/green cell ratio (normalised): actives lie on both sides, counts scaled to control wells, 1 = unselective
# [11] = sensitizers of A549 cells to miR-34 induction, primary screen, imaging, A549 dox-inducible miR-34, nuclei and caspase counts (AID 1347080;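 active = compounds whose cell count with miR-34 switched on is under 0.7 times the count with it off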); conditions: A549 miR-34 inducible, Hoechst nuclei count, 48 h
# F380Y = assay: modulators of BK channel variants, profiling panel, selectivity assay, cell-based, U2OS BacMam, thallium flux, beta subunits (AID 1259406); conditions: at 30 µM;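 note: initial slope of Thallos dye fluorescence rise after thallium is added; log ratio against the mean of 0.3% DMSO vehicle wells on the same plate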
# F380Y/beta1 = assay: as above; conditions: at 30 µM
# F380Y/beta2Delta = assay: as above; conditions: at 30 µM
# F380Y/beta4 = assay: as above; conditions: at 30 µM
# [12] = target: Calcium-activated potassium channel subunit alpha-1 (Homo sapiens) + Leucine-rich repeat-containing protein 26 (Homo sapiens) (UniProt Q12791+Q2I0M4); assay: as above; conditions: F380Y/Slo1WT/gamma1, at 30 µM
# Sequence of Calcium-activated potassium channel subunit alpha-1 (Homo sapiens) + Leucine-rich repeat-containing protein 26 (Homo sapiens) (Q2I0M4 whole entry, looked up, one chain of several): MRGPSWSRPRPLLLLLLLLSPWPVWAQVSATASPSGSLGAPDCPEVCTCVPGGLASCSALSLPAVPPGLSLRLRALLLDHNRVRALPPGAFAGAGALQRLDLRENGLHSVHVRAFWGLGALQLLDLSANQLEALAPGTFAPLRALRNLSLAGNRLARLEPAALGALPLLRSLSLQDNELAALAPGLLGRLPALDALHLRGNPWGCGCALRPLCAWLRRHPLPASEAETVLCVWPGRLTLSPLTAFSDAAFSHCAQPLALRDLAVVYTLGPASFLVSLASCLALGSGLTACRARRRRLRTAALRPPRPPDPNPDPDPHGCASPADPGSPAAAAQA
# R275C = assay: as above; conditions: at 30 µM
# R275C/beta1 = assay: as above; conditions: at 30 µM
# [13] = survival rescue of mitochondrial mutant cells in low glucose, primary screen, MELAS cybrids, Rieske KO mouse fibroblasts, CellTiter-Glo (AID 1508586;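 active = mean z-score across replicates of 1.96 or higher in either the MELAS or the Rieske mutant cell line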;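 note: z relative to plate mean and SD of compound and empty wells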)
# [14] = measured here: epithelial PC-3E GFP cell survival
# [15] = measured here: mesenchymal TEM4-18 mCherry cell survival
# [16] = stronger effect = lower value, cell number ratio, induced over uninduced
# [17] = measured here: relative caspase fold change +Dox/-Dox
# [18] = measured here: total cells with miR-34 induction, stronger effect = lower value
# [19] = measured here: total cells without miR-34 induction
# [20] = MELAS cybrid survival, CellTiter-Glo 48 h, stronger effect = higher value
# [21] = Rieske KO mouse fibroblast survival, CellTiter-Glo 72 h
smiles,measurement,setting,value
Nc1ncn([C@@H]2O[C@H](CO)[C@@H](O)[C@H]2O)c(=O)n1,nuclear beta-catenin stimulation,[1]; at 10 µM,21.7% (inactive)
same,nuclear beta-catenin stimulation,"[1]; stimulation, at 2 µM",1.8%
same,insulin secretion stimulation,[2],0.5% (inactive)
same,viability decrease,[3],83.3% (active)
same,tube area decrease,[4],66.1% (active)
same,GLP1 secretion stimulation,[5],-0.3% (inactive)
same,inhibition of viability,[6],94.3% (active)
same,viability decrease (inhibition),[7],113% (active)
same,viability decrease (inhibition),[8],91% (active)
same,inhibition,[9],4.17% (inactive)
same,red/green cell ratio (normalised),[10],0.99 (inactive)
same,normalised cell number,[10]; [14],0.83
same,normalised cell number,[10]; [15],0.82
same,fold change,[11]; [16],0.885 (inactive) and 0.737 (inactive) and 0.556 (active)
same,fold change,[11]; [17],3.44 and 3.26 and 2.98
same,cell count,[11]; [18],1630 and 1960 and 3690
same,cell count,[11]; [19],1840 and 2660 and 6640
same,log fold change Tl+ flux,F380Y,-0.0337 (inactive)
same,log fold change Tl+ flux,F380Y/beta1,-0.0139 (inactive)
same,log fold change Tl+ flux,F380Y/beta2Delta,0.0239 (inactive)
same,log fold change Tl+ flux,F380Y/beta4,-0.0152 (inactive)
same,log fold change Tl+ flux,[12],0.00381 (inactive)
same,log fold change Tl+ flux,R275C,0.0227 (inactive)
same,log fold change Tl+ flux,R275C/beta1,0.00104 (inactive)
OCCN1CCN(CCCN2c3ccccc3Sc3ccc(C(F)(F)F)cc32)CC1,nuclear beta-catenin stimulation,[1]; at 10 µM,39.2% (inactive)
same,nuclear beta-catenin stimulation,"[1]; stimulation, at 2 µM",6.3%
same,insulin secretion stimulation,[2],8.85% (inactive)
same,viability decrease,[3],118% (active)
same,tube area decrease,[4],98.9% (active)
same,GLP1 secretion stimulation,[5],15.4% (inactive)
same,inhibition of viability,[6],124% (active)
same,viability decrease (inhibition),[7],157% (active)
same,viability decrease (inhibition),[8],101% (active)
same,inhibition,[9],10.2% (inactive)
same,red/green cell ratio (normalised),[10],1.23 (inactive)
same,normalised cell number,[10]; [14],0.78
same,normalised cell number,[10]; [15],0.95
same,z-score,[13]; [20],-1.28 (inactive) and 0.571 (inactive)
same,z-score,[13]; [21],-0.139 and 0.376
same,log fold change Tl+ flux,F380Y,0.235 (active)
same,log fold change Tl+ flux,F380Y/beta1,0.117 (active)
same,log fold change Tl+ flux,F380Y/beta2Delta,0.167 (active)
same,log fold change Tl+ flux,F380Y/beta4,0.354 (active)
same,log fold change Tl+ flux,[12],0.0357 (inactive)
same,log fold change Tl+ flux,R275C,-0.11 (inactive)
same,log fold change Tl+ flux,R275C/beta1,0.409 (active)
Cc1ncc([N+](=O)[O-])n1CC(C)O (configuration not stated),nuclear beta-catenin stimulation,[1]; at 10 µM,3.5% (inactive)
same,nuclear beta-catenin stimulation,"[1]; stimulation, at 2 µM",1.6%
same,insulin secretion stimulation,[2],-0.9% (inactive)
same,viability decrease,[3],-3.45% (inactive)
same,tube area decrease,[4],-13.6% (inactive)
same,GLP1 secretion stimulation,[5],4.1% (inactive)
same,inhibition of viability,[6],-0.3% (inactive)
same,viability decrease (inhibition),[7],5.3% (inactive)
same,viability decrease (inhibition),[8],-0.75% (inactive)
same,inhibition,[9],-1.51% (inactive)
same,red/green cell ratio (normalised),[10],0.83 (inactive)
same,normalised cell number,[10]; [14],1.13
same,normalised cell number,[10]; [15],0.94
same,fold change,[11]; [16],0.961 (inactive) and 0.91 (inactive)
same,fold change,[11]; [17],1.68 and 0.635 and 1.41
same,cell count,[11]; [18],9430 and 9630 and 9650
same,cell count,[11]; [19],9820 and 10000 and 10600
same,z-score,[13]; [20],-0.319 (inactive) and 0.295 (inactive) and -0.342 (inactive)
same,z-score,[13]; [21],0.828 and -0.245 and -0.0796
same,log fold change Tl+ flux,F380Y,-0.058 (inactive)
same,log fold change Tl+ flux,F380Y/beta1,-0.0446 (inactive)
same,log fold change Tl+ flux,F380Y/beta2Delta,-0.00369 (inactive)
same,log fold change Tl+ flux,F380Y/beta4,0.0424 (inactive)
same,log fold change Tl+ flux,[12],-0.0293 (inactive)
same,log fold change Tl+ flux,R275C,-0.115 (active)
same,log fold change Tl+ flux,R275C/beta1,0.00616 (inactive)
